Values joined by “and” are separate entries in the source; they are usually repeats but may differ in a detail not shown here. Equal entries are not always repeated. Hit rate of the full screen: of about 5,500 compounds, about 2,000 (36%) were called active. Inconclusive results (about 18%) are left out. Rule as the data show it: active = normalized growth mostly below about 0.91 (no sharp cut-off); inconclusive = no clear call, values can overlap the other calls; inactive = mostly above about 0.92. The list shows a part of the results.
Assay: chemical genetic growth profiling, strain panel (AID 1159580);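 also: tested at 20 µM; growth read once vehicle control cultures reached saturation at 30 °C; 1 = growth at the plate median or of vehicle wells; lower values mean less growth of the strain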
Details: S. cerevisiae deletion strains, growth OD

Measured: normalized growth

NC[C@H]1O[C@H](O[C@H]2C(O[C@@H]3O[C@H](CO)[C@@H](O)[C@H]3O)[C@@H](O)[C@H](N)C[C@@H]2N)[C@H](N)[C@@H](O)[C@@H]1O (some centres not stated)
inactive: locus YAL013W, strain DEP1, hits give low values 1 | locus YAL021C, strain ccr4, hits give low values 1.02 | locus YAL026C, strain drs2, hits give low values 0.998 | locus YAL030W, strain snc1, hits give low values 0.994 | locus YBL061C, strain skt5, hits give low values 0.997 | locus YBR009C, strain hhf1, hits give low values 0.975 | locus YBR021W, strain FUR4, hits give low values 0.969 | locus YBR023C, strain chs3, hits give low values 0.995 | locus YBR171W, strain sec66, hits give low values 0.992 | locus YBR229C, strain ROT2, hits give low values 0.99 | locus YBR231C, strain swc5, hits give low values 0.998 | locus YBR279W, strain paf1, hits give low values 0.999 | locus YCL011C, strain gbp2, hits give low values 1 | locus YCL016C, strain dcc1, hits give low values 0.996 | locus YCL029C, strain bik1, hits give low values 0.987 | locus YCL061C, strain MRC1, hits give low values 0.989 | locus YCL069W, strain vba3, hits give low values 0.997 | locus YCR088W, strain abp1, hits give low values 0.998 | locus YDL005C, strain med2, hits give low values 1.01 | locus YDL035C, strain GPR1, hits give low values 1.01 | locus YDL040C, strain nat1, hits give low values 0.983 | locus YDL074C, strain BRE1, hits give low values 0.985 | locus YDL101C, strain DUN1, hits give low values 0.987 | locus YDL134C, strain PPH21, hits give low values 0.988 | locus YDL185W, strain tfp1, hits give low values 0.983 | locus YDL192W, strain arf1, hits give low values 0.996 | locus YDR001C, strain nth1, hits give low values 0.989 | locus YDR069C, strain doa4, hits give low values 0.99 | locus YDR101C, strain arx1, hits give low values 0.972 | locus YDR137W, strain rgp1, hits give low values 1.02 | locus YDR150W, strain NUM1, hits give low values 1 | locus YDR159W, strain sac3, hits give low values 0.982 | locus YDR162C, strain NBP2, hits give low values 1 | locus YDR195W, strain ref2 0.939 | locus YDR297W, strain sur2, hits give low values 0.99 | locus YDR318W, strain mcm21, hits give low values 0.996 | locus YDR334W, strain swr1, hits give low values 0.997 | locus YDR335W, strain msn5, hits give low values 0.994 | locus YDR388W, hits give low values 0.992 | locus YDR392W, strain spt3, hits give low values 0.918 | locus YDR502C, strain sam2, hits give low values 0.998 | locus YEL003W, strain gim4, hits give low values 1 | locus YEL037C, strain rad23, hits give low values 0.995 | locus YEL061C, strain CIN8 (second series), hits give low values 0.991 | locus YEL061C, strain CIN8, hits give low values 0.999 | locus YER015W, strain faa2, hits give low values 0.998 | locus YER016W, strain bim1, hits give low values 0.993 | locus YER110C, hits give low values 0.993 | locus YER111C, strain swi4, hits give low values 0.977 | locus YER155C, strain BEM2 (second series), hits give low values 0.974 | locus YER155C, strain BEM2, hits give low values 0.957 | locus YER167W, strain BCK2, hits give low values 1 | locus YFR010W, strain ubp6, hits give low values 0.999 | locus YGL078C, strain dbp3, hits give low values 0.988 | locus YGL086W, strain mad1, hits give low values 0.994 | locus YGL167C, strain pmr1, hits give low values 0.992 | locus YGL173C, strain kem1, hits give low values 1 | locus YGL227W, strain vid30, hits give low values 0.989 | locus YGL240W, strain doc1, hits give low values 0.991 | locus YGL248W, strain PDE1, hits give low values 0.994 | locus YGL253W, strain hxk2, hits give low values 0.985 | locus YGR078C, strain PAC10, hits give low values 0.994 | locus YGR135W, strain pre9, hits give low values 0.985 | locus YGR229C, strain SMI1, hits give low values 1.03 | locus YGR252W, strain gcn5, hits give low values 1.08 | locus YHR013C, strain ard1, hits give low values 0.976 | locus YHR027C, strain rpn1, hits give low values 1 | locus YHR030C, strain SLT2, hits give low values 0.994 and 0.986 | locus YHR079C, strain IRE1 (second series), hits give low values 0.983 | locus YHR079C, strain IRE1, hits give low values 0.993 | locus YHR094C, strain hxt1, hits give low values 0.99 | locus YHR129C, strain ARP1, hits give low values 0.986 | locus YHR142W, strain chs7, hits give low values 1.01 | locus YHR200W, strain rpn10, hits give low values 0.989 | locus YIL066C, strain RNR3, hits give low values 0.991 | locus YIL073C, strain SPO22, hits give low values 1.01 | locus YIL125W, strain kgd1, hits give low values 1 | locus YIR030C, strain dcg1, hits give low values 0.988 | locus YJL092W, strain hpr5, hits give low values 0.994 | locus YJL095W, strain BCK1 (second series), hits give low values 0.995 | locus YJL095W, strain BCK1, hits give low values 0.984 and 1.02 | locus YJL115W, strain asf1, hits give low values 0.995 | locus YJL129C, strain trk1, hits give low values 1 | locus YJL134W, strain LCB3, hits give low values 0.992 | locus YJL154C, strain vps35, hits give low values 0.986 | locus YJL164C, strain tpk1, hits give low values 1 | locus YJL166W, strain qcr8, hits give low values 1.01 | locus YJL168C, strain set2, hits give low values 0.986 | locus YJL187C, strain SWE1 (second series), hits give low values 0.991 | locus YJL187C, strain SWE1, hits give low values 0.997 | locus YJR043C, strain POL32, hits give low values 0.994 | locus YJR066W, strain TOR1, hits give low values 0.93

Reference: PubChem BioAssay AID1159580 (chemical genetic matrix, 2015)
